For some of these results: Measured potencies and affinities stand elsewhere. Calls of active or inactive are those of the source.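 The calls were made as follows, unless noted: active = primary screen activator hit with a dose response curve and TRPC4 channel activation at any tested dose; inactive = no activation, no dose response, or not a primary hit.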
Legend:
[1] = system: TRPC4 beta (transient receptor potential cation channel C4), mouse; test: TRPC4 cation channel opening, retest – cell-based, Fluo4 calcium, HEK293 TRPC4beta/mu-opioid, duplicates, 10 µM, confirmation (AID 2426;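 active = fluorescence ratio normalized to control raised more than 50% in primary screen plus both repeat runs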); conditions: Fluo4 calcium fluorescence, at 10 µM; active compounds read high
[2] = system: transient receptor potential cation channel C4 beta (TRPC4), mouse; test: TRPC4 cation channel opening, second retest – cell-based, second round, Fluo4, HEK293 TRPC4beta/mu-opioid, 1 µM, confirmation (AID 2461;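 active = primary screen active and over 50% activation in each of two duplicate runs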); conditions: Fluo4 calcium fluorescence, at 1 µM; active compounds read high
[3] = system: TRPC4 (transient receptor potential cation channel C4 beta), mouse; test: potentiation of DAMGO EC20 TRPC4 response – cell-based, second round, Fluo-4, HEK293 TRPC4beta/mu-opioid, 1 µM, confirmation (AID 2554;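 active = primary screen hit whose fluorescence ratio, in both repeats, exceeds the weak agonist control mean by 3 SD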); conditions: DAMGO EC20, Fluo-4 calcium flux, at 1 µM; active compounds read high
[4] = system: TRPC4 beta (transient receptor potential cation channel C4), mouse; test: potentiation of DAMGO EC20 TRPC4 response – cell-based, Fluo-4, HEK293 TRPC4beta/mu-opioid, confirmation (AID 2555;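 active = primary screen hit whose calcium fluorescence ratio, in both repeats, exceeds the weak agonist control mean by 3 SD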); conditions: DAMGO EC20, Fluo-4 calcium flux, at 10 µM; active compounds read high
[5] = target: Short transient receptor potential channel 4 (Mus musculus) (UniProt Q9QUQ5); test: blockers of DAMGO-evoked TRPC4 calcium flux – cell-based, Fluo4, HEK293 TRPC4beta/mu-opioid, confirmation (AID 2636;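 active = calcium signal cut by more than 3 SD below the full-agonist control yet still positive, in both repeats and the earlier primary screen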); conditions: at 10 µM; active compounds read high
[6] = target: Short transient receptor potential channel 4 (Mus musculus) (UniProt Q9QUQ5); test: blockers of DAMGO-evoked TRPC4 calcium flux – cell-based, second round, Fluo4, HEK293 TRPC4beta/mu-opioid, 1 µM, confirmation (AID 2637;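 active = calcium signal ratio cut to more than 3 SD under the fully stimulated control mean yet still positive, in both repeats and the primary screen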); conditions: at 1 µM; active compounds read high
[7] = target: Short transient receptor potential channel 4 (Mus musculus) (UniProt Q9QUQ5); test: calcium entry via TRPC4 opening agents – cell-based, HEK293 TRPC4/mu-opioid, Fluo-4 calcium, dose response (AID 434937)
[8] = target: Short transient receptor potential channel 4 (Mus musculus) (UniProt Q9QUQ5); test: potentiation of DAMGO-evoked TRPC4 calcium signal – cell-based, HEK293 TRPC4/mu-opioid, Fluo-4 calcium, EC20 DAMGO, dose response (AID 434941;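 active = earlier screen potentiator hit that boosts the TRPC4 ion channel at some dose, with a dose response; inactive = no potentiation, no dose response, or not a prior hit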;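 also: calcium entry triggered by an EC20 dose of DAMGO at the co-expressed mu-opioid receptor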)
[9] = target: Short transient receptor potential channel 4 (Mus musculus) (UniProt Q9QUQ5); test: block of DAMGO-driven TRPC4 calcium entry – cell-based, HEK293 TRPC4/mu-opioid, Fluo-4 calcium, dose response (AID 434942;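 active = primary screen inhibitor hit that blocks the TRPC4 channel at some tested dose, yielding a dose curve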)
[10] = target: Short transient receptor potential channel 6 (Mus musculus) (UniProt Q61143); test: TRPC6 blockade by TRPC4 inhibitor hits – cell-based, HEK293, membrane potential dye, duplicate, selectivity assay for TRPC4 inhibitor project, confirmation (AID 434948;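 active = active in primary screen and both duplicates, each dropping signal beyond three positive-control SD with fluorescence still positive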); conditions: HEK293 TRPC6, membrane potential dye fluorescence, at 10 µM, stimulated with maximal-effect acetylcholine; active compounds read high
[11] = target: Short transient receptor potential channel 6 (Mus musculus) (UniProt Q61143); test: TRPC6 opening by TRPC4 activator hits – cell-based, HEK293, membrane potential dye, duplicate, selectivity assay for TRPC4 activator project, confirmation (AID 434950;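 active = membrane potential signal rise above negative control mean plus 3 SD in both duplicates, also active in the earlier TRPC4 screen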); conditions: HEK293 TRPC6, membrane potential fluorescence, at 10 µM; activation: active compounds read high; outcome: activation
[12] = target: Short transient receptor potential channel 6 (Mus musculus) (UniProt Q61143); test: positive modulators of mouse TRPC6 channel – HEK293 cells, membrane potential dye, duplicate, selectivity assay for TRPC4 potentiator project, confirmation (AID 434952;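 active = compound raising the membrane signal above positive-control mean plus 3 SD in both repeats, and a primary screen hit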); conditions: HEK293 TRPC6, membrane potential dye fluorescence, at 10 µM, maximal acetylcholine added after compound; active compounds read high
[13] = target: Short transient receptor potential channel 4 (Mus musculus) (UniProt Q9QUQ5); test: calcium flux activators in TRPC4/5HT1a cells, counter-screen for TRPC4 activator project, cell-based, second counter screen, HEK293 TRPC4/5HT1a, Fluo-4 (AID 434977;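 active = calcium signal rise above buffer-control mean plus 5 SD in both duplicates, and also a hit in the primary screen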); conditions: Fluo-4 calcium flux, at 10 µM; active compounds read high
[14] = serotonin-gated TRPC4 signal block – cell-based, second counter screen, HEK293 TRPC4/5HT1a, Fluo-4, counter-screen for TRPC4 inhibitor project, confirmation (AID 434978;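 active = primary screen active whose calcium signal fell more than 3 SD beyond the full-serotonin control mean in both duplicate plates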;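 also: serotonin given first at submaximal then at maximal dose after compound preincubation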); conditions: Fluo-4 calcium flux, at 10 µM, serotonin added to trigger calcium flux; active compounds read high
[15] = system: TRPC4 (mouse), co-expressed with 5HT1a in HEK293; test: enhancement of serotonin-evoked TRPC4 response – cell-based, second counter screen, HEK293 TRPC4/5HT1a, Fluo-4, counter-screen for TRPC4 potentiator project, confirmation (AID 434979;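 active = signal rise over 3 SD above mean of control wells given weak agonist, in both repeats and first screen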); conditions: Fluo-4 calcium flux, at 10 µM, serotonin added at its EC20 dose; active compounds read high
[16] = nonspecific calcium rise without TRPC4 – cell-based, HEK293 mu-opioid receptor line, counter-screen for TRPC4 activator project, confirmation (AID 449723;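 active = hit in primary screen, with calcium signal over 5 SD above buffer well mean in both duplicates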;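 also: counter screen cells carry the mu-opioid receptor alone and lack TRPC4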); conditions: HEK293 mu-opioid cells, Fluo-4 calcium fluorescence, at 10 µM; active compounds read high
[17] = nonspecific potentiation of DAMGO calcium response – cell-based, HEK293 mu-opioid receptor line, counter-screen for TRPC4 allosteric potentiator project, confirmation (AID 449724;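 active = calcium signal rise more than 3 SD above the low-dose agonist control mean, in both duplicate plates and the primary screen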); conditions: HEK293 mu-opioid receptor cells, Fluo-4 calcium flux, at 10 µM, compound added before EC20 DAMGO stimulus; active compounds read high

Measured: potentiation

Chain of Short transient receptor potential channel 6 (Mus musculus) (Q61143 whole entry, looked up): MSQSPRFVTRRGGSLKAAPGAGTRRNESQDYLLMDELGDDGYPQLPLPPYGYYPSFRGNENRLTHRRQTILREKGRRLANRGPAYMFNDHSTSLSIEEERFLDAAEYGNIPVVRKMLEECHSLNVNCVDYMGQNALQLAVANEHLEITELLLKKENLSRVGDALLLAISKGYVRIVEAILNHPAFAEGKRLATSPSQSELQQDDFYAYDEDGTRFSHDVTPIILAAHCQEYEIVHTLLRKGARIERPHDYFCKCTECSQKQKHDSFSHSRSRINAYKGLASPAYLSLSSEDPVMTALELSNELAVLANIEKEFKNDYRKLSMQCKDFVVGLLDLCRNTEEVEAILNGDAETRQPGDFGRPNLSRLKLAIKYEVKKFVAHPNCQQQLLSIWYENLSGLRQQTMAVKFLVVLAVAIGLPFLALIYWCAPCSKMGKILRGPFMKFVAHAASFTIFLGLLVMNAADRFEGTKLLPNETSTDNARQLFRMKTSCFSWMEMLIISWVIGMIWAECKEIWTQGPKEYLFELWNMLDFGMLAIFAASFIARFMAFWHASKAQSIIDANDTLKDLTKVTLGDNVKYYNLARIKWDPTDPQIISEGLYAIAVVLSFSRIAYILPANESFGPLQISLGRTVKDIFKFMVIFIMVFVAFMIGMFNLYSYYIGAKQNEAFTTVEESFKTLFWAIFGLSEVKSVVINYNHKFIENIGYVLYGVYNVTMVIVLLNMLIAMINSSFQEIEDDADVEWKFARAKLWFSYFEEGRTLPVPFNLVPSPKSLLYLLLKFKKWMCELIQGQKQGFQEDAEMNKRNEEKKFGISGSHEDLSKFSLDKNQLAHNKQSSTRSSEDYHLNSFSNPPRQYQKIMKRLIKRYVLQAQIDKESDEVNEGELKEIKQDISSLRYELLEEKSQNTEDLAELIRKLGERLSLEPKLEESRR
Chain of Short transient receptor potential channel 4 (Mus musculus) (Q9QUQ5 whole entry, looked up): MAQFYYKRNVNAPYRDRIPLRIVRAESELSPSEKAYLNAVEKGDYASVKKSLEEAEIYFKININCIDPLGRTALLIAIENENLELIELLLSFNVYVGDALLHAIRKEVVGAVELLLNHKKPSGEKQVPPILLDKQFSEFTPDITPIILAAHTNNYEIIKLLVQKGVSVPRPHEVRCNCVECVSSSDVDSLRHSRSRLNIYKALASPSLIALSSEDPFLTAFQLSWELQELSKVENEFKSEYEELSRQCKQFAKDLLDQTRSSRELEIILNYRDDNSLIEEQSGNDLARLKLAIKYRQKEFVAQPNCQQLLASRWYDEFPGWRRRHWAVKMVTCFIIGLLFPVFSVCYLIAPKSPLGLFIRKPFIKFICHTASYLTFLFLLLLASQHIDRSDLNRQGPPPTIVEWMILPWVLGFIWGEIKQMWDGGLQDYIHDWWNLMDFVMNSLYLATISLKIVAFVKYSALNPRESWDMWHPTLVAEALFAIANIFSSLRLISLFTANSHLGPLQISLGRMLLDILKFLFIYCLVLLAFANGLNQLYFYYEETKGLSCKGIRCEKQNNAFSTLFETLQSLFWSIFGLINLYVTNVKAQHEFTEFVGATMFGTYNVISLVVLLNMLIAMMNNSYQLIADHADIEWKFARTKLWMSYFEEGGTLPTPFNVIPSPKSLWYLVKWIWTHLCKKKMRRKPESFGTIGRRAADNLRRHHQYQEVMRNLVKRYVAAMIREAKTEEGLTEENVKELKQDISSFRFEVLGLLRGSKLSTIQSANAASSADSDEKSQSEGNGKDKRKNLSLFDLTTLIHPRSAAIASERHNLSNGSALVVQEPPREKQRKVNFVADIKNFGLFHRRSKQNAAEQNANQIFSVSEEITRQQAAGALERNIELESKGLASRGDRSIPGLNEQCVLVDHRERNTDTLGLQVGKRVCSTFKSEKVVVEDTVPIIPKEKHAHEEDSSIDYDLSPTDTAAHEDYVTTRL

O=C(C1CC1)N1CCc2cc(S(=O)(=O)NC3CCN(Cc4ccccc4)CC3)ccc21
inactive: all assays above

CC(C)(C)c1ccc(-c2nnc3sc(-c4ccccn4)nn23)cc1
active: [4] 68%
inactive: all other assays above

CC(C)OC(=O)C1CC=CCC1C(=O)Nc1ccc(Cl)cc1 (stereo not drawn)
inactive: all assays above

CCCn1c(N2CCN(S(=O)(=O)Cc3ccccc3)CC2)nc2ccccc21
active: [4] 11% | [15] 22.3%
inactive: all other assays above

COc1ccc(CCn2c(N)c(C#N)c3nc4ccccc4nc32)cc1OC
inactive: all assays above

CCc1ccc(Nc2n[n+](-c3ccccc3)c(/C=C/c3ccccc3)s2)cc1
active: [4] 14% | [15] 14.8%
inactive: all other assays above

COc1ccccc1CNCc1cc(Br)ccc1OC
inactive: all assays above

O=C(NCc1cccs1)C12CC3CC(CC(C3)C1)C2
inactive: all assays above

O=C(NCCc1ccccc1)c1cnc2ccccc2n1
active: [4] 19% | [15] 27.4%
inactive: all other assays above

CCCCn1c(N)c(N(CCOC)C(=O)c2ccc(-c3ccc(C(C)=O)cc3)o2)c(=O)[nH]c1=O
inactive: all assays above

Cc1ccc(C[n+]2cccc(-c3ccccc3)c2)c(C)c1
inactive: all assays above

Cc1ccc2nc(C(=O)N3CCc4c([nH]c5ccccc45)C3c3ccccn3)cn2c1 (stereo not drawn)
inactive: all assays above

Cc1cc(C)c(C(=O)c2ccc(C(=O)N3CCCCC3)cc2)c(C)c1
inactive: all assays above

CCOC(=O)CC(NC(=O)c1cc2cc(Br)ccc2oc1=O)c1cccc([N+](=O)[O-])c1 (stereo not drawn)
active: [15] 15.9%
inactive: all other assays above

From PubChem BioAssay
